Results from PubChem BioAssay AID1672 (Johns Hopkins Ion Channel Center, 2009).
Screen size: about 310,000 compounds; about 2,600 (0.84%) were called active.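 How the source made its calls: active means fluorescence ratio B-score at or below minus 3 SD of library scores, with starting-brightness B-score within 2 SD (cut at about -4.2 in these data); inactive means the rest.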 What follows is part of a selection rich in actives, with near analogues and random picks from the rest.

biological target: Inward rectifier potassium channel 2 (Mus musculus) (UniProt P35561); assay: inhibitors of mouse Kir2.1 inward-rectifier potassium channel (AID 1672); conditions: HEK293-Kir2.1, FluxOR thallium flux fluorescence; at 10 µM; stronger effect = lower value;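 further: channel flux triggered by added potassium and thallium sulfate stimulus; B-score of peak minus minimum fluorescence over baseline after thallium stimulus; more negative B-score means stronger Kir2.1 block with less thallium influx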
Sequence (P35561 whole entry, looked up): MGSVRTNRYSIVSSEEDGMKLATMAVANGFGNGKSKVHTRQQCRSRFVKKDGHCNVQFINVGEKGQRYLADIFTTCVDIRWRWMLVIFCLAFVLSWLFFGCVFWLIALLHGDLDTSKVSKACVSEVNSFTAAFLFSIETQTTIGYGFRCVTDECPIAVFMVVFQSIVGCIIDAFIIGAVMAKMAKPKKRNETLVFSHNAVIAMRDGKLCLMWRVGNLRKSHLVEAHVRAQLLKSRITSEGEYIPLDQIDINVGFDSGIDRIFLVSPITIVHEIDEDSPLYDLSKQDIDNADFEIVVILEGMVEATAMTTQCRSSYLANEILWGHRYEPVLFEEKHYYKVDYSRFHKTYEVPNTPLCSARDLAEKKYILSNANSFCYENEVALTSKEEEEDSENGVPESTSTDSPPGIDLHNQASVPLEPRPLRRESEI

B-score, inactive:
CCn1c2ccccc2c2cc(NC(=O)COC(=O)c3ccccc3Br)ccc21 1.33, CCCCN(C(=O)c1ccc(C)o1)c1c(N)n(CCCC)c(=O)[nH]c1=O 1.81, O=C(CN1C(=O)c2ccccc2C1=O)NCc1ccc(C(=O)O)cc1 -0.03, COc1cccc(C(=O)NCCS(=O)(=O)NCC2CCCO2)c1 (centres undefined) 2.76, Nc1ccccc1/C=N\N=C/c1ccccc1N -1.02, Cc1ccc(S(=O)(=O)N2CCN(C(=O)Cc3sc(C)nc3-c3ccc(F)cc3)CC2)c(C)c1 -0.03, CN1CCN(C2Cc3ccc(Cl)cc3Sc3ccc(F)cc32)CC1 (centres undefined) -1.17, FC(F)(F)c1ccc2c3n(nc2c1)CCN=C3c1ccc(Cl)cc1 0.62, COc1ccc(OC)c(NC(=S)N2CCc3ccccc3C2)c1 0.14, COC(=O)[C@@]12CCCN1[C@H](c1ccc(-c3ccc(F)cc3)c(OC)c1)[C@H]1C(=O)N(C)C(=O)[C@H]12 -0.2, Cc1ccc(C(=O)NC2CCCC(C)C2C)cc1S(=O)(=O)N1CCCCC1 (centres undefined) -1.83, O=C(Cc1ccc(S(=O)(=O)N2CCOCC2)s1)NCCOc1ccccc1F -0.88, CC(=O)Nc1ccc(Nc2c3ccccc3nc3ccccc23)cc1 0.07, Cc1ccc(OCC(O)CN2CCN(CC(O)COc3ccc(C)cc3Cl)CC2)c(Cl)c1 (centres undefined) 0.66, CC1CC(C)(C)NC(=S)N1CCC(=O)N1CCN(Cc2ccccc2)CC1 (centres undefined) -0.96, COc1ccc(C(=O)Nc2ccccc2C(=O)N2CCN(c3ccccc3)CC2)cc1 0.29, Cc1ccc2nc(Nc3ccccc3O)nc(-c3ccccc3)c2c1 -0.47, COc1ccccc1NC(=O)COC(=O)c1ccccc1SCC(=O)N1CCCC1 1.77, CCN(CC)C(=O)CN(c1cccc([N+](=O)[O-])c1)S(=O)(=O)c1ccccc1 1.08, O=C(Oc1ccc(-c2nnco2)cc1)c1ccc(F)c(S(=O)(=O)N2CCOCC2)c1 0.69, O=C(COc1coc(CN2CCN(c3ccccc3)CC2)cc1=O)Nc1ccccc1F -0.62, Cc1ccc(S(=O)(=O)c2ccc(Oc3ccccc3)cc2)cc1 1.97, CCOc1ccc(C(C)=O)cc1COC(=O)CN1C(=O)NC2(CCCC2)C1=O -1.53, O=C(NN1CCOCC1)c1cccc(F)c1 0.11, N=C(N)SCc1cccc2ccccc12 -3.09, Cc1cc(Nc2ccc(Br)cc2)nc2ccccc12 -0.01, COc1ccc2oc(C(=O)OCC(=O)N(CC(C)C)c3c(N)n(Cc4ccccc4)c(=O)[nH]c3=O)c(C)c2c1 0.5, O=C(O)C1CC=CCC1C(=O)Nc1ccccc1C(=O)N1CCN(c2ccccc2)CC1 (centres undefined) -0.23, CSCC(=O)N1CCCC(C(=O)c2cc(F)ccc2F)C1 (centres undefined) 1.27, CCC(C(=O)OCCN(CC)CC)c1ccccc1 (centres undefined) 0.4, Cc1ccc(C(=O)NNC(=O)C(C)Oc2ccc3ccccc3c2)o1 (centres undefined) 0.32, CCCOc1ccc(Cl)cc1Nc1nc(NCCO)nc(N2CCCC2)n1 0.67, CC1CN(S(=O)(=O)c2ccccc2)C(C)CN1S(=O)(=O)c1ccccc1 (centres undefined) -1.27, COc1cccc2[nH]c(C(=O)NCCc3ccccc3)cc12 0.06, COc1ccc(S(=O)(=O)N2CCCCC2)cc1NC(=O)COc1ccccc1 0.95, COc1ccc(C(CNC(=O)c2cccc(S(=O)(=O)Nc3ccccc3Cl)c2)N2CCOCC2)cc1 (centres undefined) 0.72, COc1ccc(C(=O)Nc2cccc(NC(=O)c3ccc(OC)cc3OC)n2)c(OC)c1 1.64, COc1ccc(C(=O)c2c3ccc([N+](=O)[O-])cc3[n+]([O-])n2CCCN)cc1 0.68, Cc1ccc(-c2cc(=O)[nH]c(NCc3ccccc3)n2)cc1 -1.96, O=C(CSc1nc(=O)n2ccccc2n1)Nc1ccc2c(c1)OCCO2 0.08, COc1ccccc1C(=O)NC(CCSC)C(=O)N1CCN(C/C=C/c2ccccc2)CC1 (centres undefined) -1.22, COc1ccccc1OCCCCCCN1CCN(C)CC1 1, O=C(COc1ccccc1Cl)Nc1ccccc1C(=O)NC1CC1 -1.39, COc1ccc(C#Cc2c(-c3ccc(OC)cc3)oc3ccc(-c4ccc5c(c4)OCO5)cc23)cc1 0.43, O=C(COc1coc(CN2CCN(c3ccccc3)CC2)cc1=O)N1CCc2ccccc21 0.28, CC1CCN(c2ccc(-c3ccc(NC(=O)c4ccco4)cc3)nn2)CC1 2.11, CC12CCC(=O)N1C(C(=O)Nc1ccc(F)c(F)c1F)CS2 (centres undefined) 1.46, COc1cccc(CNC(=O)C(=O)NCCC2CCCCN2S(=O)(=O)c2ccc(C)cc2)c1 (centres undefined) -0.02, O=C(Nc1cccc2c1CCCC2)c1ccc(F)cc1 -0.09, CN(CC(=O)NCc1cccnc1)S(=O)(=O)c1cc(Cl)ccc1Cl 0.05, CCN(CC)c1ccc(NC(=O)c2ccc(=O)[nH]c2)cc1S(=O)(=O)Nc1ccc(OC)cc1 0.31, COc1ccc(Nc2cc(Cl)ccc2C(=O)O)cn1 2.53, O=C(Nc1ccc(OC(F)(F)F)cc1)c1ccc2c(c1)no[n+]2[O-] 0.38, O=C(Nc1ccc(S(=O)(=O)N2CCCCC2)cc1)C1CCN(C(=O)c2ccc(F)cc2)CC1 -0.97, CSc1ncc(Sc2ccccc2)c(C(=O)O)n1 0.25, Cc1cc(C)cc(NC(=O)COc2coc(CN3CCN(c4ccccc4)CC3)cc2=O)c1 0, c1ccc(-c2ccccc2OCCN2CCCCC2)cc1 -1.64, O=C(NCc1ccccn1)Nc1ccc(Cl)cc1 0.46, CCOc1cc(N2CCOCC2)c(OCC)cc1NC(=O)COc1cccc(Cl)c1 -0.59, O=S(=O)(ON(c1ccccc1)S(=O)(=O)c1ccccc1)c1ccccc1 -1.37, Cc1nc(N)[nH]c(=O)c1Oc1cccc(C(F)(F)F)c1 0.08, Cc1cccc2c1N(CCOc1ccccc1)C(=O)C2=O -0.18, COc1cccc(NC(=O)CSc2nccn(-c3ccc4c(c3)OCCO4)c2=O)c1 -0.69, CCOc1cc(/C=N/NC(=O)c2cccc(S(=O)(=O)N3CCOCC3)c2)ccc1OCC(=O)N(C)C 0, Nc1ccc(C(=O)N2CCN(S(=O)(=O)c3ccc(Cl)cc3)CC2)cc1[N+](=O)[O-] 0.63, Cc1cc(C)c(S(=O)(=O)NCC(c2ccc3c(c2)OCO3)N2CCOCC2)c(C)c1 (centres undefined) -1.24, CCOc1ccc(NS(=O)(=O)c2ccc(C(=O)NCC(c3ccccc3OC)N3CCCC3)cc2)cc1 (centres undefined) -0.36, O=C(NC1CCCC1)C1CCN(C(=O)Nc2cccc(Cl)c2)CC1 -1.63, CC(C)CN(C(=O)COC(=O)c1ccc2ccccc2c1)c1c(N)n(Cc2ccccc2)c(=O)[nH]c1=O 1.03, COc1ccccc1CC(=O)NCCc1c[nH]c2ccccc12 -0.19, COc1cccc(CN(C)CC(=O)NCc2ccccc2Cl)c1OC -3.73, CC1C(=O)N2CCCc3cc(S(=O)(=O)NCc4ccc(F)cc4)cc1c32 (centres undefined) -0.21, CCNC(=S)NNC(=O)C1CCN(Cc2ccccc2)CC1 -0.93, CN(C1CCS(=O)(=O)C1)S(=O)(=O)c1ccc2ccccc2c1 (centres undefined) -2.88, COc1ccc(CCNc2cc(N3CCN(C(=O)c4ccccc4OC)CC3)ccc2[N+](=O)[O-])cc1OC -0.2, CCCCCC(=O)N1CCN(S(=O)(=O)c2ccc3c(c2)OCCCO3)CC1 -1.7

B-score, active:
OCCNCc1cccc(OCc2ccccc2Cl)c1 -5.85, Cc1ccc(-c2nn(-c3ccccc3)cc2/C=C2\SC(=S)N(CCCCCC(=O)O)C2=O)o1 -6, C=CS(=O)c1sc(Cl)c(N2CCOCC2)c1[N+](=O)[O-] (centres undefined) -4.54, COc1ccc(C(CCNCc2ccccc2F)c2ccc(F)cc2)cc1 (centres undefined) -9.19, CSc1c(SCc2ccccc2)cnn(Cc2ccccc2)c1=O -5.77, CC(C)(c1ccccc1)c1ccc(OCCN2CCCC2)cc1 -6.84, CC(=O)N(C1=C(Cl)C(=O)c2ccccc2C1=O)c1ccc(C(=O)O)cc1 -11, CC1CN(C(=O)CCC(=O)NCCCN2CCC(Cc3ccccc3)CC2)c2cc(Cl)ccc2O1 (centres undefined) -9.24, COc1cc(NC(=O)c2ccccc2NS(=O)(=O)c2ccc(Cl)s2)cc(OC)c1 -4.91, OC(COc1ccc(F)cc1Cl)CN1CCc2ccccc2C1 (centres undefined) -5.33, COc1cccc(CNCCc2c[nH]c3ccccc23)c1OCc1ccccc1F -12, COc1ccc(C(O)(C2CCCCC2)C(CN2CCCC2)c2ccccc2)cc1 (centres undefined) -6.33, CN(C)CCOCCOc1ccc(Cl)c2ccccc12 -5.07, CCn1c(=O)cc(SCC(=O)NCCC2=CCCCC2)c2ccccc21 -8.59, COCCNC(=O)COc1ccc(N(C)S(=O)(=O)c2ccc3ccccc3c2)cc1 -5.91, CC1CCCN(CCOCCOc2ccccc2-c2ccccc2)C1 (centres undefined) -6.74, COc1ccc(N2CCC(CNC(=S)Nc3c(C)cccc3C)C2)cc1 (centres undefined) -6.34, COc1cccc(CN(C)CC(O)COC(c2ccccc2)c2ccccc2C)c1 (centres undefined) -9.28
